Common to all, as to assay: qHTS profiling for inhibitors of Plasmodium falciparum proliferation (AID 504749); also: nearly all actives have a fitted effect of over 60% in size
Holding throughout (settings): P. falciparum in erythrocytes, SYBR Green DNA, 72 h; series mostly up to 28.7 µM
On the technique in general: qHTS replaces the single test concentration by a dilution series.

One assay concerns CP215. Put shortly:
(§1)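 SYBR Green fluorescence of parasite DNA, read after lysis and overnight dark incubation, measured growth over 72 h in erythrocyte culture at 0.3% parasitemia and 2.5% hematocrit. Data normalised to DMSO and 0.29 uM artemisinin, with plate-drift correction.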

For a further assay, the system named is CP217. An outline of the steps:
as §1

The subject of a further assay is CP237. An outline of the steps: as §1
A further assay concerns CP238. Put shortly: as §1
The test system of the next assay is CP247. Put shortly:
as §1

A further assay has as its system CP250. An outline of the steps:
as §1

Another assay has as its system CP252. An outline of the steps:
as §1

A further assay has as its system CP256. Put shortly: as §1
For the next assay, the system named is CP260. An outline of the steps: as §1
A further assay has as its system CP262. Put shortly:
as §1

The values below come from PubChem BioAssay (NCATS).

Inconclusive results are not listed. Active and inactive are the calls of the source. Calls follow the shape of the dose curve; as a rule, active = well fitted inhibition curve with a large enough effect; inconclusive = small, poorly fitted or top-dose-only effect; inactive = flat fitted curve, though single readings scatter.
Potency is read from the fitted curve at half-maximal effect.

With `O=C1C(=O)c2ncccc2-c2cccnc21`, the Potency in the assay with CP215 was 1350 nM (active); in the assay with CP217, 1260 nM (active); in the assay on CP237, 1000 nM (active); in the assay on CP238, 1000 nM (active); with CP247, 1580 nM (active); with CP250, 1260 nM (active). Moreover, the Potency in the assay on CP252 is 2510 nM (active); in the assay on CP256, 1000 nM (active); in the assay with CP260 it was 891 nM (active); with CP262 it was 6010 nM (active).
Take `C[C@@H]1CCC2[C@@H](C)[C@@H](O)O[C@@H]3O[C@@]4(C)CC[C@@H]1[C@@]23OO4` (stereo partly drawn): the Potency with CP215 was 4.8 nM (active); in the assay with CP217, 2.8 nM (active); in the assay on CP237, 1.6 nM (active); in the assay on CP238, 2.2 nM (active); in the assay on CP247, 3.2 nM (active); in the assay with CP250 it was 2.8 nM (active). The Potency is 2.5 nM (active) in the assay on CP252, 2.2 nM (active) in the assay with CP256, 1.3 nM (active) with CP260 and 6 nM (active) with CP262.
In the case of `COC(=O)CCC(=O)CN`, the Potency entry in the assay on CP215, in the assay with CP217, with CP237, in the assay on CP238, in the assay with CP247 and in the assay on CP250 was “inactive” each time. The Potency entry in the assay on CP252, in the assay on CP256, in the assay on CP260 and in the assay with CP262 was “inactive” each time.
With `CO[C@H]1C[C@@H]2CC[C@@H](C)[C@@](O)(O2)C(=O)C(=O)N2CCCC[C@H]2C(=O)O[C@H]([C@H](C)C[C@@H]2CC[C@@H](OCCO)[C@H](OC)C2)CC(=O)[C@H](C)/C=C(\C)[C@@H](O)[C@@H](OC)C(=O)[C@H](C)C[C@H](C)/C=C/C=C/C=C/1C`, the Potency in the assay with CP215 was 1690 nM (active); in the assay with CP217 it was 1000 nM (active); with CP237, 2000 nM (active); in the assay with CP238, 2820 nM (active); with CP247 it was 1260 nM (active); with CP250, 3160 nM (active). The Potency is 1260 nM (active) in the assay with CP252, 3550 nM (active) in the assay on CP256, 2000 nM (active) in the assay with CP260 and 3010 nM (active) with CP262.
Regarding `CCCC(=O)Nc1ncnc2c1ncn2C1OC2COP(=O)(O)OC2C1OC(=O)CCC` (stereo not drawn), the Potency result with CP215, with CP217, in the assay with CP237, in the assay on CP238, with CP247 and in the assay on CP250 was “inactive” in each case. Further, the Potency result in the assay with CP252, with CP256, in the assay on CP260 and in the assay on CP262 was “inactive” each time.
Consider `CCCC(=O)O[C@]1(C(=O)CCl)[C@H](C)C[C@@H]2[C@H]3CCC4=CC(=O)C=C[C@]4(C)[C@@]3(F)C(=O)C[C@@]21C`, for which the Potency in the assay with CP215 was 3790 nM (active); in the assay with CP217, 3160 nM (active); in the assay on CP237 it was 3550 nM (active); in the assay with CP238 it was 3980 nM (active); in the assay with CP247 it was 2000 nM (active); in the assay on CP250 it was 1580 nM (active). For the same compound, the Potency with CP252 was 3160 nM (active); in the assay on CP256, 794 nM (active); in the assay on CP260, 2820 nM (active); in the assay with CP262, 1690 nM (active).
Turning to `CC1=C(/C=C/C(C)=C/C=C/C(C)=C/C=C/C=C(C)/C=C/C=C(C)/C=C/C2=C(C)CCCC2(C)C)C(C)(C)CCC1`, the Potency entry with CP215, in the assay with CP217, in the assay with CP237, in the assay with CP238, in the assay on CP247 and with CP250 was “inactive” throughout. Moreover, the Potency result with CP252, in the assay with CP256, in the assay with CP260 and with CP262 was “inactive” in each case.
Regarding `O=C(O)c1cc(=O)c2c3nc4ccccc4oc-3cc(=O)c2[nH]1`, the Potency result in the assay with CP215, in the assay with CP217, in the assay with CP238, in the assay with CP247, in the assay on CP250 and in the assay with CP252 was “inactive” in each case. Moreover, in the assay on CP256, the Potency result was “inactive”. Also, the Potency in the assay on CP237 is 2820 nM (active); in the assay on CP260, 12600 nM (active).
In the case of `C[C@H]1C[C@H]2[C@@H]3CCC4=CC(=O)C=C[C@]4(C)[C@@]3(F)[C@@H](O)C[C@]2(C)[C@@]1(O)C(=O)CO`, the Potency entry in the assay on CP215, in the assay with CP217, with CP237, in the assay on CP238, in the assay on CP247 and in the assay on CP250 was “inactive” in each case. Further, the Potency entry in the assay with CP252, in the assay on CP256, in the assay on CP260 and in the assay on CP262 was “inactive” each time.
For the compound `CC1(C)C(C=C(Cl)Cl)C1C(=O)OCc1cccc(Oc2ccccc2)c1` (stereo not drawn), the Potency result in the assay on CP215, in the assay with CP217, in the assay with CP237, with CP238, in the assay with CP247 and in the assay on CP250 was “inactive” throughout. The Potency result with CP252, with CP256, in the assay with CP260 and in the assay on CP262 was “inactive” throughout.
For `CC(=O)Oc1c(C)cc(OCC(O)CNC(C)C)c(C)c1C` (stereo not drawn), the Potency entry in the assay with CP215, in the assay on CP217, with CP237, in the assay with CP238, in the assay with CP247 and in the assay with CP250 was “inactive” each time. Besides, the Potency entry in the assay with CP252, in the assay with CP256, with CP260 and in the assay with CP262 was “inactive” throughout.
On to `CC(C)(C)C(=O)OCOC(=O)[C@@H]1N2C(=O)[C@@H](N=CN3CCCCCC3)[C@H]2SC1(C)C`, for which the Potency entry in the assay with CP215, in the assay with CP217, in the assay with CP237, in the assay on CP238, with CP247 and in the assay with CP250 was “inactive” each time. Besides, the Potency result in the assay with CP252, in the assay on CP256, in the assay with CP260 and with CP262 was “inactive” in each case.
Turning to `NC(=O)c1ncn(C2OC(CO)C(O)C2O)n1` (stereo not drawn), the Potency result in the assay on CP215, in the assay with CP217, in the assay on CP237, in the assay on CP238, in the assay on CP247 and with CP250 was “inactive” each time. In addition, the Potency result in the assay on CP252, with CP256, in the assay on CP260 and in the assay on CP262 was “inactive” throughout.
Turning to `CCCCC(=O)O[C@]1(C(=O)CO)[C@H](C)C[C@H]2[C@@H]3CCC4=CC(=O)C=C[C@]4(C)[C@@]3(F)[C@@H](O)C[C@@]21C`, the Potency result in the assay on CP215, in the assay on CP217, in the assay on CP237, in the assay with CP238, in the assay on CP247 and in the assay on CP250 was “inactive” throughout. For the same compound, the Potency entry with CP252, in the assay with CP256 and in the assay on CP262 was “inactive” in each case.
For the compound `C#CCOc1ccc2c(C)cc(=O)oc2c1`, the Potency result in the assay on CP215, in the assay with CP217, in the assay with CP237, in the assay with CP238, with CP247 and in the assay on CP250 was “inactive” throughout. The Potency result in the assay on CP252, in the assay with CP256, in the assay with CP260 and in the assay on CP262 was “inactive” each time.
On to `CCCCC/C=C\C/C=C\CCCCCCCC(=O)O`, for which the Potency result in the assay with CP215, in the assay with CP217, in the assay on CP237, in the assay with CP238, with CP247 and in the assay with CP250 was “inactive” each time. The Potency entry in the assay on CP252, in the assay on CP256, with CP260 and in the assay on CP262 was “inactive” each time.
Regarding `CCOC(C)=O`, the Potency result with CP215, in the assay on CP217, with CP237, in the assay on CP238, with CP247 and in the assay with CP250 was “inactive” each time. Further, the Potency result with CP252, with CP256, in the assay with CP260 and with CP262 was “inactive” each time.
As for `CCCCCCCCCCCCCCCC(=O)OCC(COC(=O)CCCCCCCCCCCCCCC)OC(=O)CCCCCCCCCCCCCCC`, the Potency result with CP215, in the assay with CP217, in the assay with CP237, in the assay with CP238, in the assay on CP247 and with CP250 was “inactive” throughout. Further, the Potency result with CP252, with CP256, in the assay on CP260 and with CP262 was “inactive” in each case.
